Experimental data published in PubChem BioAssay (Tox21).
Where “and” joins values, the source holds several entries; their conditions need not be identical. Identical values can stand only once. Inconclusive results are not listed. Calls of active or inactive are those of the source. Unless noted, calls come from the whole dose curve; as a rule, active = well fitted curve in the direction sought with a large enough effect in the repeat runs; inconclusive = weak or mixed curves; inactive = no such curve, though single readings can be large; an effect the other way counts as inactive or inconclusive.

Columns and labels:
[1] = A CellTox Green Cytotoxicity Assay to monitor cytotoxicity in HEK293 cells - 0 hour (AID 1224869); note: nearly all actives have a fitted effect of over 50% in size; note: potency is the fitted concentration of half-maximal effect; for Cytotoxicity: % is set by controls: 0 for no effect and ±100 for the full control effect
Method in brief: (§1)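 Seeding of HEK293 cells together with cytotoxicity dye preceded a 5 h incubation at 37 C/5% CO2. Test compounds in DMSO were then added and fluorescence monitored across 40 h.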

[2] = qHTS RealTime-Glo MT Cell Viability Assay in HepG2 cells - 40 hour (AID 1224870); note: nearly all actives have a fitted effect of over 50% in size; note: potency is the fitted concentration of half-maximal effect
Method in brief: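 HepG2 cells mixed with RealTime-Glo MT reagents (NanoLuc plus cell-permeant prosubstrate) were seeded at 600 cells/well, incubated 5 h at 37 C/5% CO2, then pinned with compounds in DMSO; nonlytic luminescence tracked viability during 40 h treatment.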

[3] = A CellTox Green Cytotoxicity Assay to monitor cytotoxicity in HEK293 cells - 40 hour (AID 1224871); note: nearly all actives have a fitted effect of over 45% in size; note: potency is the fitted concentration of half-maximal effect
Method in brief: as §1

[4] = qHTS RealTime-Glo MT Cell Viability Assay in HEK293 cells - 40 hour (AID 1224874); conditions: RealTime-Glo luminescence; max response: hits give low values; note: nearly all actives have a fitted effect of over 50% in size; note: potency is the fitted concentration of half-maximal effect; for max response: % is set by controls: 0 for no effect and ±100 for the full control effect
Method in brief: (§2)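 Tox21 screen in HEK293 using RealTime-Glo MT chemistry, with cells and reagent co-dispensed. Luminescence proportional to viable cell number was captured at intervals during 40 h compound exposure at 37 C.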

[5] = A CellTox Green Cytotoxicity Assay to monitor cytotoxicity in HepG2 cells - 16 hour (AID 1224876); note: nearly all actives have a fitted effect of over 45% in size; note: potency is the fitted concentration of half-maximal effect
Method in brief: (§3)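 Nonlytic assay: viable cells exclude the dye, so fluorescence scales with cell death. HepG2 at 600 cells/well, compounds added after 5 h, signal read across 40 h.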

[6] = qHTS RealTime-Glo MT Cell Viability Assay in HEK293 cells - 0 hour (AID 1224880); note: top concentration of the series differs between compounds; % is set by controls: 0 for no effect and ±100 for the full control effect; nearly all actives have a fitted effect of over 45% in size
Method in brief: as §2

[7] = A CellTox Green Cytotoxicity Assay to monitor cytotoxicity in HEK293 cells - 16 hour (AID 1224888); note: nearly all actives have a fitted effect of over 35% in size; note: potency is the fitted concentration of half-maximal effect
Method in brief: as §1

[8] = qHTS RealTime-Glo MT Cell Viability Assay in HepG2 cells - 0 hour (AID 1224889); note: % is set by controls: 0 for no effect and ±100 for the full control effect; nearly all actives have a fitted effect of over 50% in size
Method in brief: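 HepG2 cells were seeded at 600 cells/well together with NanoLuc luciferase and a cell-permeant prosubstrate, preincubated 5 h at 37 C/5% CO2, then pin-dosed with compounds in DMSO. Nonlytic luminescence from viable cells was read at each time point.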

[9] = qHTS assay to identify small molecule antagonists of the androgen receptor (AR) signaling pathway using the MDA cell line in the presence of 0.5 nM R1881 - cell viability counter screen (AID 1259242); note: % is set by controls: 0 for no effect and ±100 for the full control effect; nearly all actives have a fitted effect of over 45% in size
Method in brief: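 R1881 at 0.5 nM final stimulated MDA-kb2 cells during 16 hr compound treatment at 37C. Cytotoxicity read: CellTiter-Fluor fluorescence after 30 min.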

[10] = qHTS assay to identify small molecule HDAC inhibitors - cell viability counter screen (AID 1259365)
Method in brief: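 Wild-type HCT-116 cells were seeded at 1,500 per well, incubated overnight at 37 C, then exposed to compounds in DMSO for 2hr. Viability was read by CellTiter-Glo luminescence after 30min at room temperature.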

[11] = qHTS assay to identify small molecule antagonists of the sonic hedgehog signaling (Shh) pathway (AID 1259369; calls by dose curve; note: nearly all actives have a fitted effect of over 45% in size; note: potency is the fitted concentration of half-maximal effect)
Method in brief: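 Conditioned medium drives Shh signalling in 3T3Gli1-Luc cells; compounds in DMSO co-applied, 24hr at 37 C, then luciferase luminescence.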

[12] = target: Estrogen receptor (Homo sapiens) (UniProt P03372); test: qHTS assay to identify small molecule agonists of the estrogen receptor alpha (ER-alpha) signaling pathway in the presence of an antagonist (AID 1259383; calls by dose curve; note: top concentration of the series differs between compounds; % is set by controls: 0 for no effect and ±100 for the full control effect; nearly all actives have a fitted effect of over 15% in size)
Method in brief: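 Using VM7Luc4E2 cells seeded 24hr before treatment, antagonist ICI-182,780 (10.0nM final) was added, followed by compounds at 15 concentrations. Plates incubated 22hr; ONE-Glo luminescence quantified reporter activity.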

[13] = qHTS assay to identify small molecule agonists of the estrogen receptor alpha (ER-alpha) signaling pathway in the presence of an antagonist - cell viability counter screen (AID 1259386);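 note: cells exposed to compounds for 22 h at 37 °C before the viability read; nearly all actives have a fitted effect of over 30% in size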; note: potency is the fitted concentration of half-maximal effect
Method in brief: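 ICI-182,780 at 10.0nM final accompanies the compound titration (15 concentrations, 22hr, 37C) on VM7Luc4E2 cells. The CellTiter-Fluor fluorescence readout runs in the same wells as the luciferase assay.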

[14] = qHTS assay to identify small molecule antagonists of the TGF-beta/Smad signaling pathway - cell viability counter screen (AID 1346824)
Method in brief: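 SBE-bla HEK 293T cells were plated overnight at 37 C, then given compounds in DMSO plus TGF-beta1 (added as 0.25 ng/mL solution) for 5 hr. After the bla read, CellTiter-Glo was added to the same wells and luminescence read after 30 min at room temperature.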

[15] = target: Cytochrome P450 2C19 (Homo sapiens) (UniProt P33261); test: Cytochrome P450 Family 2 Subfamily C Member 19 (CYP2C19) small molecule antagonists: luciferase reporter qHTS assay (AID 1671197); note: potency is the fitted concentration of half-maximal effect; nearly all actives have a fitted effect of over 65% in size
Method in brief: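 Enzyme-substrate mix with proluciferin substrate (P450-Glo CYP2C19 system) preincubated with compounds 10 min at room temperature; NADPH regeneration solution added, 37C for 1 h; detection reagent stops reaction, luminescence read after 20 min. Ketoconazole positive control.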

[16] = target: Voltage-gated inwardly rectifying potassium channel KCNH2 (Homo sapiens) (UniProt Q12809); test: Human Ether-a-go-go-Related Gene (hERG) channel small molecule antagonists: fluorescence cell-based qHTS assay (AID 1671200); note: nearly all actives have a fitted effect of over 50% in size; note: potency is the fitted concentration of half-maximal effect
Method in brief: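 U2OS cells expressing the channel were plated at 1000 cells/well, incubated overnight at 37 C, then loaded with FluxOR II thallium-sensitive dye for 1 h at room temperature in the dark, with a further 10 min at room temperature before stimulation.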

[17] = A CellTox Green Cytotoxicity Assay to monitor cytotoxicity in HepG2 cells - 8 hour (AID 1224890); note: nearly all actives have a fitted effect of over 45% in size; note: potency is the fitted concentration of half-maximal effect
Method in brief: as §3

[18] = qHTS assay to identify small molecule antagonists of the estrogen receptor alpha (ER-alpha) signaling pathway using the BG1 cell line in the presence of 0.1 nM 17-beta-estradiol - cell viability counter screen (AID 1259241); note: nearly all actives have a fitted effect of over 40% in size; note: potency is the fitted concentration of half-maximal effect
Method in brief: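 VM7Luc4E2 cells (endogenous ER-alpha, 4×ERE-luciferase), hormone-starved 5 days in charcoal-stripped FBS, were treated with compounds plus 0.1 nM 17beta-estradiol for 22 hr at 37C; viability read in same wells as CellTiter-Fluor live-cell protease fluorescence.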

[19] = qHTS assay to identify small molecule agonists of the sonic hedgehog signaling (Shh) pathway - cell viability counter screen (AID 1259366); note: nearly all actives have a fitted effect of over 50% in size; note: potency is the fitted concentration of half-maximal effect
Method in brief: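 NIH/3T3-derived 3T3 Gli1-Luc cells (stable Gli1-responsive firefly luciferase reporter) were seeded, rested 4 hr at 37 C/5% CO2, then exposed to compounds in DMSO for 24 hr; viability was read by CellTiter-Fluor fluorescence in the same wells.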

[20] = qHTS assay for small molecule agonists of the p53 signaling pathway (AID 651631; calls by dose curve; note: % is set by controls: 0 for no effect and ±100 for the full control effect; nearly all actives have a fitted effect of over 15% in size)
Method in brief: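 HCT-116 cells carrying a stable p53 response element–beta-lactamase reporter were plated, rested 5 h at 37 °C, then exposed to compound in DMSO for 16 h at 37 °C; reporter activity was read as FRET substrate fluorescence after 2 h at room temperature.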

Estrogen receptor (Homo sapiens), sequence (P03372 whole entry, looked up): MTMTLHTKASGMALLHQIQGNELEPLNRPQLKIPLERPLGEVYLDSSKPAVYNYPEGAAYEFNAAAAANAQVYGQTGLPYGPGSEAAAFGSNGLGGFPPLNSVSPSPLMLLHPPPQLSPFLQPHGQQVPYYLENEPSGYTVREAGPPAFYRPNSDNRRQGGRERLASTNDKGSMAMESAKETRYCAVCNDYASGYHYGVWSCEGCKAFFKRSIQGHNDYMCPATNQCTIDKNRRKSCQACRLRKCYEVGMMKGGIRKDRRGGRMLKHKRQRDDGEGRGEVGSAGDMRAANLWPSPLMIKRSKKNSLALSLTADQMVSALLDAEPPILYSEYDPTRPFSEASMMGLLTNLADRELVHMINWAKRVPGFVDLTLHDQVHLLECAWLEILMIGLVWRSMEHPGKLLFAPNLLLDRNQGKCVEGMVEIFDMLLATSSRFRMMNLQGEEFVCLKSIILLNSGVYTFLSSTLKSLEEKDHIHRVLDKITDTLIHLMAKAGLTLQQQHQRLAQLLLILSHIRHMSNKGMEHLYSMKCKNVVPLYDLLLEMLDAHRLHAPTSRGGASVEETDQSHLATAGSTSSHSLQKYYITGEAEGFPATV
Voltage-gated inwardly rectifying potassium channel KCNH2 (Homo sapiens), sequence (Q12809 whole entry, looked up): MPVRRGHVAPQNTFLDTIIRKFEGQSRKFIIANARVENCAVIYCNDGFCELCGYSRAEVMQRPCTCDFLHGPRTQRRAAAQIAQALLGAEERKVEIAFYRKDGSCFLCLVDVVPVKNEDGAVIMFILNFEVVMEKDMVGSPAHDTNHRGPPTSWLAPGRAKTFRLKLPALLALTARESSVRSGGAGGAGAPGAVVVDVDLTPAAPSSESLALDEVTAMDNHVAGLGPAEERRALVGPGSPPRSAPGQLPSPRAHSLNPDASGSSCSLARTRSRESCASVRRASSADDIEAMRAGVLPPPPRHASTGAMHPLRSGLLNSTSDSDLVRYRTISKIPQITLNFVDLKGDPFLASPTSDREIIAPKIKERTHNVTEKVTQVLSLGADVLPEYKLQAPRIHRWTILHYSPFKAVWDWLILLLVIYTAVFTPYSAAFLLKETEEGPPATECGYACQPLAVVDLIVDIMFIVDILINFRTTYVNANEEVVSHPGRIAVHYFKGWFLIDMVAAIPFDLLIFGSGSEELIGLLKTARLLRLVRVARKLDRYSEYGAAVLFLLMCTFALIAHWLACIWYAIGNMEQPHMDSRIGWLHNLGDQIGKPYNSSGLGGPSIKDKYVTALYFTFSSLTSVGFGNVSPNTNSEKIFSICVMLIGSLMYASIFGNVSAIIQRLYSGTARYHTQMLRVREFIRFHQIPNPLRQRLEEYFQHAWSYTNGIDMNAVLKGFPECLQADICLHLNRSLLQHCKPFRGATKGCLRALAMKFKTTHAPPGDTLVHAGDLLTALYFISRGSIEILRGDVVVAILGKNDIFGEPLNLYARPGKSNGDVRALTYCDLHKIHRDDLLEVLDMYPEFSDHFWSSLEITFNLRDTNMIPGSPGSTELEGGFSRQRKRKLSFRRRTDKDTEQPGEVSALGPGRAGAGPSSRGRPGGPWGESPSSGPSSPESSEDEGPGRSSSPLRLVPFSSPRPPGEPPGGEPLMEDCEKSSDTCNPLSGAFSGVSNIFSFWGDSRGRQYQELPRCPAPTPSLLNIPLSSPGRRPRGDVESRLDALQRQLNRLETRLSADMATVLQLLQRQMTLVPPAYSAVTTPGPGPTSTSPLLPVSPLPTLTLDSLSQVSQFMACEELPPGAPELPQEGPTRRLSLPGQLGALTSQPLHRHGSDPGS
Cytochrome P450 2C19 (Homo sapiens), sequence (P33261 whole entry, looked up): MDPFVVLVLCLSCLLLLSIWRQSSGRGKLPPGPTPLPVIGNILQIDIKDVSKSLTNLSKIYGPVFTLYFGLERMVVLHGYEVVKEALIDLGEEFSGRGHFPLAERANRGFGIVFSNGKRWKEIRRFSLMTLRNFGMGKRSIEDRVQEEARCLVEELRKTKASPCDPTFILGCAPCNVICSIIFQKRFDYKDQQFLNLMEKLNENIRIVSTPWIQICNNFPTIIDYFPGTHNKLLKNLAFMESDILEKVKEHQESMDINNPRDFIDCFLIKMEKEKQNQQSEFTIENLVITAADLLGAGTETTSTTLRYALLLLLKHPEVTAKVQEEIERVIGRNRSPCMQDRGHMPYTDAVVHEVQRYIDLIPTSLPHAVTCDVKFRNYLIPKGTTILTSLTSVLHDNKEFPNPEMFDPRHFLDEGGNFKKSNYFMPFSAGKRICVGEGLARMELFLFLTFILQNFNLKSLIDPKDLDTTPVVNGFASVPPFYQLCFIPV

COc1cc(OC)c(OC)cc1C=O
active: Potency [11] 13.3 µM | Potency [15] 38.7 µM
inactive: Potency [1] | Potency [2] | Potency [3] | max response [4] -0.404% | Potency [5] | outcome [6] | Potency [7] | Potency [8] | Potency [9] | outcome [10] | outcome [12] | Potency [13] | Potency [14] | Potency [16]

OC(Cc1ccccc1Cl)(Cn1[nH]cnc1=S)C1(Cl)CC1 (stereo not drawn)
inactive: Potency [1] | Potency [2] | Potency [3] | Potency [5] | Potency [7] | Potency [8] | Potency [17] | Potency [18] | Potency [9] | outcome [10] | Potency [19] | outcome [12] | Potency [13] | Potency [16]
active: Potency [11] 38.6 µM | Potency [15] 1.26 µM

CNC(=O)Oc1cc(C)c(SC)c(C)c1
inactive: Potency [2] | Potency [5] | outcome [6] | Potency [8] | Potency [17] | Potency [18] | Potency [9] | outcome [10] | Potency [19] | outcome [12] | Potency [13] | Potency [14] | Potency [16]
active: Potency [7] 21.9 µM | Potency [11] 8.63 µM | Potency [15] 56.4 µM

O=C(Nc1ccccc1-c1ccc(Cl)cc1)c1cccnc1Cl
active: Potency [1] 46.3 µM | Potency [5] 41.2 µM | Potency [17] 41.2 µM | Potency [15] 3.56 µM
inactive: Potency [2] | outcome [6] | Potency [18] | Potency [9] | outcome [10] | Potency [19] | outcome [12] | Potency [13] | Potency [16]

Nc1ccc([N+](=O)[O-])cc1
active: Potency [3] 38.9 µM | Potency [4] 38.9 µM | Potency [17] 43.6 µM | Potency [19] 30.6 µM | Potency [11] 27.3 µM | Potency [13] 27.3 µM | Potency [15] 3.56 µM
inactive: Potency [1] | Potency [2] | outcome [6] | Potency [8] | outcome [10] | Potency [14]

CN1CSC(=S)N(C)C1
inactive: Potency [20] | Potency [1] | Potency [5] | outcome [6] | Potency [7] | Potency [8] | Potency [17] | outcome [10] | outcome [12] | Potency [13] | Potency [14] | Potency [16]
active: Potency [2] 12.3 µM | Potency [3] 6.88 µM and 12.3 µM | Potency [4] 13.7 µM and 21.8 µM | Potency [18] 17.1 µM | Potency [19] 2.42 µM and 6.09 µM | Potency [11] 342 nM and 1.08 µM | Potency [15] 35.4 µM and 17.8 µM

OCC(c1ccc(Cl)cc1)c1ccc(Cl)cc1
active: Potency [3] 43.6 µM | Potency [4] 38.9 µM | Potency [5] 43.6 µM | Potency [7] 24.5 µM | Potency [17] 49 µM | Potency [11] 24.3 µM | Potency [15] 0.0894 µM | Potency [16] 43.6 µM
inactive: Potency [1] | outcome [6] | Potency [8] | Potency [18] | Potency [9] | outcome [10] | outcome [12] | Potency [13] | Potency [14]

O=[N+]([O-])c1c(Cl)c(Cl)cc(Cl)c1Cl
inactive: Potency [2] | max response [4] 0.554% | outcome [6] | Potency [8] | Potency [17] | Potency [18] | Potency [9] | outcome [10] | Potency [19] | Potency [11] | outcome [12] | Potency [13] | Potency [14] | Potency [16]
active: Potency [3] 49 µM | Potency [7] 49 µM | Potency [15] 71 µM

O=C1OC(=O)c2c(Cl)c(Cl)c(Cl)c(Cl)c21
inactive: Potency [20]
